# Data: PubChem BioAssay (Tox21)
# Records with an inconclusive call do not appear. A call without a number means that no potency is given here. Values without a mark were called inactive. Calls of active or inactive are those of the source. Unless noted, the call rests on the fitted dose curve; in most records, active means well fitted curve in the direction sought with a large enough effect in the repeat runs; inconclusive means weak or mixed curves; inactive means no such curve, though single readings can be large; an effect the other way counts as inactive or inconclusive.
# Columns and labels:
# [1] = qHTS assay to identify small molecule agonists of the RXR signaling pathway - cell viability counter screen (AID 1159529); further: series mostly up to about 77 µM; nearly all actives have a fitted effect of over 50% in size
# Outline: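 Luminescence from CellTiter-Glo (30 min, RT) measured viability in the same wells as the beta-lactamase reporter readout. Cells: GeneBLAzer RXR-alpha HEK 293T, 2% charcoal-stripped FBS. Compound exposure 16 hr, 37 C.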
# [2] = qHTS assay to identify small molecule antagonists of the retinoid acid receptor (RAR) signaling pathway - cell viability counter screen (AID 1159551); further: nearly all actives have a fitted effect of over 35% in size
# Outline: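 Cytotoxicity counter screen in C3RL4 cells: 6 h compound exposure with 1 uM retinol (final), viability from cellular ATP by luminescence.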
# [3] = qHTS assay to identify small molecule antagonists of the estrogen related receptor (ERR) signaling pathway from Tox21 library - cell viability counter screen (AID 1224834); further: nearly all actives have a fitted effect of over 30% in size
# Outline: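 Cytotoxicity of test substances is gauged in the same ERR cells used for the antagonist screen, after 17.5 h of compound treatment at 37 C, by CellTiter-Fluor fluorescence measured after 30 min.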
# [4] = target: Luciferin 4-monooxygenase (Photinus pyralis) (UniProt P08659); test: qHTS assay to identify small molecule inhibitors of firefly luciferase (AID 1224835); further: nearly all actives have a fitted effect of over 25% in size; further: potency means the concentration at half of the fitted maximal effect
# Chain of Luciferin 4-monooxygenase (Photinus pyralis) (P08659 whole entry, looked up): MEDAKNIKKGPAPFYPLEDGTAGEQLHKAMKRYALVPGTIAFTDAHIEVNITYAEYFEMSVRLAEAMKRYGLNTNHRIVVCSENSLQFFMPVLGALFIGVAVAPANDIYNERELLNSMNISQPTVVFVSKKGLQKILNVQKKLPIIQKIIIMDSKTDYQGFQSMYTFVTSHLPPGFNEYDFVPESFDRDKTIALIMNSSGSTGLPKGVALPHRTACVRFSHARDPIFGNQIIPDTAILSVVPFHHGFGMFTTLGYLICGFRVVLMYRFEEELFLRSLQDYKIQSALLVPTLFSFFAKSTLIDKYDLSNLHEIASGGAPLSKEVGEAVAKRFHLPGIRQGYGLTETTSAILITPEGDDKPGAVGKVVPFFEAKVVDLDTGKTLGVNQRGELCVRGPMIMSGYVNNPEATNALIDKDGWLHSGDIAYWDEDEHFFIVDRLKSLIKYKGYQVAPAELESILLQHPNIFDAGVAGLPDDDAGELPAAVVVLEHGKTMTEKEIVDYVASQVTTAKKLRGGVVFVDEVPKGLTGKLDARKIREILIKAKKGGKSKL
# Outline: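 Quantitative HTS format; KM concentrations of both substrates. Purified P. pyralis FLuc activity quantified from luminescence images.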
# [5] = qHTS assay to identify small molecule agonists of the constitutive androstane receptor (CAR) signaling pathway - cell viability counter screen (AID 1224836); further: series mostly up to about 92 µM; nearly all actives have a fitted effect of over 45% in size
# Outline: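 Viability read-out: CellTiter-Fluor fluorescence after 23 h compound exposure at 37 C/5% CO2 in double-stable HepG2-CYP2B6-hCAR cells, with PK11195 present at 0.75 uM final; compounds tested in 15-point titration.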
# [6] = qHTS assay to identify small molecule antagonists of the constitutive androstane receptor (CAR) signaling pathway - cell viability counter screen (AID 1224837); further: series mostly up to about 92 µM; nearly all actives have a fitted effect of over 45% in size
# Outline: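 Multiplexed cytotoxicity read-out for the CAR antagonist screen: double-stable HepG2-CYP2B6-hCAR cells co-treated with 50 nM CITCO (final) and compound over 15 concentrations, incubated 23 hr, then assessed by CellTiter-Fluor fluorescence.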
# [7] = qHTS assay to identify small molecule antagonists of the estrogen related receptor signaling pathway with the pleiotropic PPARgamma coactivator (PGC) from Tox21 10K library - cell viability counter screen (AID 1224840; active means well fitted cell-killing curve with a large enough effect in the repeat runs, not every such curve was filed as active; further: nearly all actives have a fitted effect of over 40% in size)
# Outline: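 Step one, plate 2,000 PGC/ERR cells per well; step two, incubate 6 h at 37 C/5% CO2; step three, pin-transfer compounds; step four, incubate 17.5 h; step five, add CellTiter-Fluor and read fluorescence after 30 min.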
# [8] = qHTS assay to identify small molecule antagonists of the estrogen related receptor signaling pathway with the pleiotropic PPARgamma coactivator (PGC) from Tox21 10K library (AID 1224841; call rule not given here; further: series mostly up to about 92 µM; actives are mostly falling curves and most rising ones were filed inactive; nearly all actives have a fitted effect of over 50% in size)
# Outline: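 Antagonism in this quantitative HTS is taken from loss of luciferase signal in PGC/ERR cells. Cells (2,000/well) are treated with compounds in DMSO after a 6 h settling period and read by One-Glo luminescence after 18 h.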
# [9] = target: Nuclear receptor subfamily 1 group I member 3 (Homo sapiens) (UniProt Q14994); test: qHTS assay to identify small molecule antagonists of the constitutive androstane receptor (CAR) signaling pathway (AID 1224838); further: nearly all actives have a fitted effect of over 40% in size; further: potency means the concentration at half of the fitted maximal effect
# Chain of Nuclear receptor subfamily 1 group I member 3 (Homo sapiens) (Q14994 whole entry, looked up): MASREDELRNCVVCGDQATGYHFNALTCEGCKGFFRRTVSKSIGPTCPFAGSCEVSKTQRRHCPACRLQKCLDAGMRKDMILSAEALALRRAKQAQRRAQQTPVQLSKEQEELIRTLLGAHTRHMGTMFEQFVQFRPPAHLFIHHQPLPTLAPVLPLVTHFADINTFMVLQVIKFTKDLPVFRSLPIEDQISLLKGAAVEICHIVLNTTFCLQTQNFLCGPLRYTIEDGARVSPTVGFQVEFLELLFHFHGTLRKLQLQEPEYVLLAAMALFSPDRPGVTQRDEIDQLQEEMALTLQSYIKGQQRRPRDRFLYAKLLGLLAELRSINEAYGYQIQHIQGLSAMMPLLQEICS
# Outline: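 Compounds were titrated across 15 concentrations onto HepG2 cells double-stably expressing hCAR and a CYP2B6-2.2kb reporter, together with 50 nM CITCO (final). After 24 h at 37 C, luciferase activity was measured by luminescence.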
# [10] = target: Nuclear receptor subfamily 1 group I member 3 (Homo sapiens) (UniProt Q14994); test: qHTS assay to identify small molecule agonists of the constitutive androstane receptor (CAR) signaling pathway (AID 1224839); further: nearly all actives have a fitted effect of over 15% in size; further: potency means the concentration at half of the fitted maximal effect
# Outline: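 Luminescence read-out (ONE-Glo, 30 min, room temperature) from double-stable HepG2-CYP2B6-hCAR cells exposed 24 h to 15-point compound series in presence of 0.75 uM PK11195 final.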
# [11] = qHTS assay to identify small molecule agonists of the estrogen related receptor signaling pathway with the pleiotropic PPARgamma coactivator (PGC) from Tox21 10K library (AID 1224842); further: nearly all actives have a fitted effect of over 15% in size
# Outline: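 PGC/ERR reporter cells (NTP line) were seeded 2,000 per well, rested 6 h at 37 C/5% CO2, then pin-dosed with compounds in DMSO for 18 h at 37 C; luciferase read by One-Glo luminescence after 30 min at room temperature.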
Compound,Potency [1],outcome [2],Potency [3],Potency [4],Potency [5],Potency [6],Potency [7],Potency [8],Potency [9],Potency [10],Potency [11]
CCCCCC1CCC(=O)O1 (configuration not stated),inactive,inactive,inactive,inactive,inactive,inactive,inactive,inactive,,,
O=S(=O)(O)c1cc(Cl)c(Cl)cc1Cl,inactive,inactive,inactive,inactive,inactive,inactive,inactive,,inactive,inactive,
C[C@H]1C[C@H]2[C@@H]3CCC4=CC(=O)C=C[C@]4(C)[C@@]3(F)[C@@H](O)C[C@]2(C)[C@@]1(O)C(=O)COP(=O)(O)O,inactive,inactive,inactive,inactive,inactive,inactive,inactive,,,,
Cc1nc(C)c(C)nc1C,inactive,inactive,inactive,inactive,inactive,inactive,inactive,inactive,inactive,inactive,
CC(C)(C)c1cc(C=O)cc(C(C)(C)C)c1O,inactive,inactive,inactive,inactive,inactive,inactive,inactive,,,,
Cc1cc(SC2=C(O)C[C@@](CCc3ccc(N)cc3)(C(C)C)OC2=O)c(C(C)(C)C)cc1CO,inactive,inactive,inactive,inactive,inactive,inactive,inactive,inactive,,,
O=C(OCCN1CCOCC1)c1cccnc1Nc1cccc(C(F)(F)F)c1,inactive,inactive,inactive,inactive,inactive,inactive,inactive,,inactive,inactive,
FC1(F)C(F)(F)C(F)(F)C2(F)C(F)(C1(F)F)C(F)(F)C(F)(F)C1(F)C(F)(F)C(F)(F)C(F)(F)C(F)(F)C12F (configuration not stated),inactive,inactive,inactive,inactive,inactive,,inactive,,inactive,inactive,
CCCC1CCOC(C)S1 (configuration not stated),inactive,inactive,inactive,inactive,inactive,,inactive,,,,
C[Si](C)(C)O[Si](C)(C)O[Si](C)(C)C,inactive,inactive,inactive,inactive,inactive,inactive,inactive,,inactive,inactive,
C=CC(C)(O)CC/C=C(/C)CCC=C(C)C (configuration not stated),inactive,inactive,inactive,inactive,inactive,inactive,inactive,,,,
CO[C@@H]1COCC[C@@H]1N[C@@H]1CC[C@@](C(=O)N2CCc3ncc(C(F)(F)F)cc3C2)(C(C)C)C1,inactive,inactive,inactive,inactive,inactive,,inactive,,inactive,inactive,
CC/C=C/CCO,inactive,inactive,inactive,inactive,inactive,inactive,inactive,inactive,,,inactive
COc1ccc(/C(C)=C/C(=O)O)c(OC)c1,inactive,inactive,inactive,inactive,inactive,inactive,inactive,inactive,,,
CC(=O)S[C@H](C(=O)N[C@H]1Cc2ccccc2[C@H]2CCC[C@@H](C(=O)O)N2C1=O)C(C)C,inactive,inactive,inactive,inactive,inactive,inactive,inactive,inactive,inactive,inactive,inactive
C=CC(O)CCCCC (configuration not stated),inactive,inactive,inactive,inactive,inactive,inactive,inactive,,inactive,inactive,inactive
CNc1ccccc1,inactive,inactive,inactive,inactive,inactive,,inactive,inactive,,,
C/C(=C\C(C)CC(C)CC(C)C)C1CC(=O)OC1=O (configuration not stated),inactive,inactive,inactive,89.4 µM (active),inactive,inactive,inactive,,,,
CC1(C)C(=O)NC(=O)N1CO,inactive,inactive,inactive,inactive,inactive,inactive,inactive,,inactive,inactive,
C1CCN(CN2CCCCC2)CC1,inactive,inactive,inactive,inactive,inactive,inactive,inactive,,inactive,inactive,
CCCCC(CC)COCCC#N (configuration not stated),inactive,inactive,inactive,inactive,inactive,inactive,inactive,,inactive,inactive,
Clc1cccc(C(c2ccc3nc[nH]c3c2)n2ccnc2)c1 (configuration not stated),inactive,inactive,inactive,inactive,inactive,inactive,inactive,,inactive,,
Nc1nc(Cl)nc2c1ncn2[C@H]1C[C@H](O)[C@@H](CO)O1,inactive,inactive,inactive,inactive,inactive,inactive,inactive,,0.121 µM (active),inactive,
CCCCCO,inactive,inactive,inactive,inactive,inactive,inactive,inactive,inactive,inactive,inactive,inactive
CC1(COc2ccc(CC3SC(=O)NC3=O)cc2)CCCCC1 (configuration not stated),inactive,inactive,inactive,27.5 µM (active),inactive,inactive,inactive,inactive,inactive,,
COc1ccc(C(=O)c2ccc(C)cc2)c(O)c1,inactive,inactive,inactive,11.4 µM (active),inactive,inactive,inactive,inactive,inactive,27.6 µM (active),
